Most compounds without a hit are left out; they make up all but 2.2% or so of the library.
Nrf2 block = Nrf2 qHTS screen for inhibitors. A549 ARE-Fluc reporter, luciferase luminescence, 18-24 h. Potency, µM (highest dose often 46 µM), without a hit: at the top dose activity change, negative = inhibition, most hits filed as inhibitors. actives 2.1% (n = 360,000). AID 504444, 2011; further: on the % scale 0 is the no-effect control and ±100 the full control effect; nearly all actives have a fitted effect of over 60% in size
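A549 ARE_Fluc cells, 5000/well, 5% FBS OPTI-MEM; compounds in dose-response, 18-24 h at 37 °C/5% CO2; CellTiter-Fluor viability read (Ex 405/Em 525), then BugLite luciferase luminescence = Nrf2 activity.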
Nrf2 ARE act = qHTS of Nrf2 Activators; AREc32 ARE-luciferase reporter (MCF7-derived line), luminescence, 24 h; Potency, µM (highest dose often 46.1 µM), without a hit: at the highest dose activation, hits mostly activators; actives 0.31% (n = 410,000); further: % of control where 0% means no effect; nearly all actives have a fitted effect of over 65% in size
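Nrf2 activation is followed as ARE-luciferase induction in the AREc32 line after one day of compound treatment; luminescence is read with Steady-Glo.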
A549 tox-1 = Nrf2 qHTS screen for inhibitors: counterscreen for cytotoxicity. Potency, µM (series often up to 46 µM), for the others: top-dose activity change, negative = cytotoxicity, actives largely listed as inhibitors. A549 ARE-Fluc cells, CellTiter-Fluor viability, 18-24 h. actives 0.16% (n = 390,000); further: on the % scale 0 is the no-effect control and ±100 the full control effect
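A549 ARE_Fluc cells in 5% FBS OPTI-MEM were exposed to compounds in concentration-response for 18-24 h at 37 deg C. Viability was read by CellTiter-Fluor fluorescence (Ex 405/Em 525) after 30 min, before the luciferase read.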
Pin1 inhibitor = qHTS Assay to Find Inhibitors of Pin1; Peptidyl-prolyl cis-trans isomerase NIMA-interacting 1 (Homo sapiens), Q13526; actives 0.009% (n = 390,000); Potency, µM (doses to about 115 µM), for inactives: at the highest dose activity, negative = inhibition, actives largely listed as inhibitors; Pin1 FP peptide displacement, HiFluor488, 10 min; active means well fitted inhibition curve with a large enough effect in the polarisation, with a control signal flat, not every such curve was filed as active; inconclusive means small, poorly fitted or top-dose-only effect, or effect the other way, or a change in a side signal; inactive means no such curve, though single readings can be large or run the other way; the % refers to the polarisation; further: on the % scale 0 is the no-effect control and ±100 the full control effect
Target sequence (Q13526 whole entry, looked up): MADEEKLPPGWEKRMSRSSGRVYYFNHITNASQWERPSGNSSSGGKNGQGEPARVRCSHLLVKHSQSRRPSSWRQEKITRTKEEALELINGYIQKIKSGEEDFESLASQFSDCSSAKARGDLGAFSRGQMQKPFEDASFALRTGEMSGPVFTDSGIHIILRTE
FLuc counter 3 = Nrf2 qHTS screen for inhibitors: Purified Fluc Biochemical Counterscreen for Hit Validation; shares compounds with Nrf2 block; purified firefly luciferase, luminescence inhibition; Potency, µM (doses to about 57.5 µM), for inactives: top-dose activity change, negative = inhibition, actives largely listed as inhibitors; actives 4% (n = 1,400); AID 720522, 2013; further: on the % scale 0 is the no-effect control and ±100 the full control effect; nearly all actives have a fitted effect of over 65% in size
A549 tox-2 = Nrf2 qHTS screen for inhibitors: A549 ARE-Fluc Cytotoxicity Counterscreen for Hit Validation | A549 ARE-Fluc cells, cytotoxicity counterscreen | Potency, µM (titrated, usually from 46.1 µM), inactives show at the top dose activity change, negative = cytotoxicity, usual class: inhibitors | shares compounds with Nrf2 block | actives 2% (n = 1,400);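 further: cells exposed to compounds for 18 to 24 hours; on the % scale 0 is the no-effect control and ±100 the full control effect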
ARE-Fluc inh = Nrf2 qHTS screen for inhibitors: Nrf2 A549 ARE-Fluc Confirmation Assay for Hit Validation | A549 ARE-firefly luciferase reporter, luminescence | actives 74% (n = 1,400) | shares compounds with Nrf2 block | Potency, µM (series often up to 46.1 µM), inactives show top-dose activity change, negative = inhibition, most hits filed as inhibitors; further: on the % scale 0 is the no-effect control and ±100 the full control effect; nearly all actives have a fitted effect of over 65% in size
* = called active by the depositor; ? = inconclusive; . = no result shown. Unless noted, the call rests on the fitted dose curve; in most records, active means well fitted curve in the direction sought with a large enough effect; inconclusive means small, poorly fitted or top-dose-only effect, or another doubt; inactive means no such curve, though single readings can be large; an effect the other way counts as inactive or inconclusive. Potency means the concentration at half of the fitted maximal effect.

SMILES	Nrf2 block	Nrf2 ARE act	A549 tox-1	Pin1 inhibitor	others
Cc1sc2nc(C3CC3)nc(SCC(=O)N3CC(=O)Nc4ccccc43)c2c1C	7.31µM*	1.5%	-19.9%	11.3%
O=C(COc1ccc(Cl)cc1)Nc1ccc(N2CCN(C(=O)c3ccco3)CC2)cc1	23.1µM*	-0.2%	-1.4%	7.1%
CC(=O)[C@H]1CC[C@H]2[C@@H]3CCC4=CC(=O)CC[C@]4(C)[C@H]3[C@H](O)C[C@]12C	2.1%	-0.7%	-0.2%	-5.3%
CCN(c1ccccc1)S(=O)(=O)c1ccc(C(=O)Nc2nnc(-c3ccco3)o2)cc1	5.17µM*	-2.3%	-22.4%	-1.8%	FLuc counter 3=0.9%;A549 tox-2=-26.3%;ARE-Fluc inh=5.17µM*
CC1CCCN(S(=O)(=O)c2ccc(C(=O)Nc3nnc(-c4ccco4)o3)cc2)C1 (stereo not drawn)	8.2µM*	3.0%	-18.3%	1.1%	FLuc counter 3=-1.3%;A549 tox-2=?
Cn1c(=O)c2c(nc(SCC(=O)Nc3ccc(OC(F)(F)F)cc3)n2Cc2cccc(C(F)(F)F)c2)n(C)c1=O	7.31µM*	-0.3%	?	-0.2%	FLuc counter 3=1.5%;A549 tox-2=?;ARE-Fluc inh=14.6µM*
Cc1cc(Nc2ccccc2)nc(NCc2ccccc2)n1	-17.7%	2.0%	19.1%	-7.5%
CC1(C)CC(N2CCOCC2)=CC(=[N+]2CCOCC2)C1	-6.2%	-0.9%	-6.6%	-7.6%
O=C(Nc1nnc(-c2ccccc2Cl)o1)c1ccc(S(=O)(=O)N2CCCCCC2)cc1	?	-2.0%	-15.5%	16.0%	FLuc counter 3=-9.5%;A549 tox-2=?;ARE-Fluc inh=20.6µM*
C[C@]12CCC(=O)C=C1CC[C@@H]1[C@@H]2[C@@H](O)C[C@@]2(C)[C@H]1CC[C@]2(O)C(=O)COC(=O)CCC(=O)O	0.326µM*	0.3%	-9.0%	2.1%	FLuc counter 3=1.7%;A549 tox-2=-4.5%;ARE-Fluc inh=0.291µM*
O=C(Nc1cc(-c2ccc(F)c(F)c2)no1)c1ccccc1F	?	5.6%	9.0%	1.6%
Cc1oc2ncn(CC(C)C)c(=O)c2c1C(=O)NCCCN(Cc1ccccc1)C(C)C	24.0%	0.5%	5.6%	5.0%
O=C(N/N=C(\c1ccccc1)c1cccnc1)c1cccc(F)c1	7.31µM*	?	?	23.2%	FLuc counter 3=-19.7%;A549 tox-2=?;ARE-Fluc inh=1.84µM*
CCn1nc(C)c2c(-c3ccccc3)cc(=O)n(C(C)C(=O)Nc3ccc(OC)c(OC)c3)c21 (stereo not drawn)	-34.0%	-0.8%	-16.4%	5.9%
COC(=O)c1ccccc1NC(=O)NCCc1c(C)nn(C)c1C	.	0.2%	0.2%	1.5%
COc1cccc(NC(=O)N2CCN3CCCCC3C2)c1 (stereo not drawn)	.	3.1%	0.0%	-1.3%
O=C(c1cc(COc2cccc3cnccc23)on1)N1CCCC(CCCO)C1 (stereo not drawn)	3.66µM*	0.1%	-28.4%	-2.7%	FLuc counter 3=-1.6%;A549 tox-2=-13.1%;ARE-Fluc inh=2.31µM*
O=C(/C=C/c1ccco1)NCC(=O)N/N=C/c1ccccc1[N+](=O)[O-]	0.9%	11.2µM*	?	?
CCOC(=O)c1cccc(NC(=O)C2CCN(S(=O)(=O)c3cccs3)CC2)c1	.	2.0%	?	17.9%
O=C(NCCCc1cnc[nH]1)NCCCN(Cc1ccc(Cl)cc1)c1ccc(Br)cn1	?	.	15.2%	-0.7%
CC1Cc2cc(S(=O)(=O)NCCc3ccccc3)ccc2N1C(=O)C1CCC1 (stereo not drawn)	?	4.0%	12.8%	8.1%
COc1cc(OC)c(/C=C/c2cc3c4ccccc4ccc3[n+](C)c2)c(OC)c1	.	.	.	.	FLuc counter 3=6.75µM*;A549 tox-2=-15.2%;ARE-Fluc inh=4.61µM*
COCCNC(=O)c1c(NC(=O)c2cc(=O)c3cc(C)cc(C)c3o2)sc2c1CCCC2	14.6%	0.2%	-3.3%	-5.9%
O=C(Nc1ccc(Cl)cc1)C1CCC(CNS(=O)(=O)c2ccc(Br)s2)CC1 (stereo not drawn)	2.1%	0.4%	0.7%	7.3%
O=C(Nc1nc2ccsc2c(=O)s1)c1ccc(F)cc1Cl	?	6.0%	2.5%	4.8%

Screens deposited in PubChem BioAssay by National Center for Advancing Translational Sciences (NCATS).
